Of roughly 8,800 targets only a part is listed; those with a hit were picked by preference. About 0.5% of all pairs of compound and target were hits. Values without a mark were called inactive.
Legend:
Experiment in all cases: log2 fold change, soluble protein after heating vs DMSO (PISA); higher = thermal stabilisation; K562 lysate, 10 uM; active = over 0.2 and 3.5 SD of the protein, either way, in both replicates (recomputed)
[1] = compound: CN1CC[C@H](c2c(O)cc(O)c3c(=O)cc(-c4ccccc4Cl)oc23)[C@H](O)C1 [alvocidib]
Outline: (§1)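 K562 pellets were dounce-homogenised in PBS pH 7.4 containing 1 mM MgCl2, and the crude extract, at 1 mg/mL protein, was exposed to 10 μM compound for 30 min. Aliquots were heated for 3 min across 48°C-58°C, pooled, brought to 0.5% NP-40 at 4°C and spun at 21,000xg for 90 min, with the supernatant taken as soluble protein. TMTpro 16plex LC-MS/MS with equalised channel sums quantified that protein. Values are log-two fold changes in thermal stability relative to solvent controls, taken from duplicates.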

[2] = compound: CN1CCc2c(c3ccccc3n2Cc2ccc(C(=O)NO)cc2)C1 [Tubastatin A]
Outline: as §1

[3] = compound: CNC(=O)C1=CC=CC=C1NC2=NC(=NC=C2Cl)NC3=C(C=C(C=C3)N4CCOCC4)OC
Outline: as §1

[4] = compound: CNC(=O)c1ccc(Nc2ncc(C(F)(F)F)c(NCc3nccnc3N(C)S(C)(=O)=O)n2)cc1 [defactinib]
Outline: as §1

[5] = compound: CNc1nc(-c2ccc3c(N)n[nH]c3c2)cc(N2C[C@@H](C(=O)NC3CCCCC3)CC[C@H]2C)n1
Outline: as §1

[6] = compound: COC(=O)N[C@@H](C)CNc1nccc(-c2cn(C(C)C)nc2-c2cc(Cl)cc(NS(C)(=O)=O)c2F)n1 [encorafenib]
Outline: as §1

[7] = compound: COC(=O)[C@H](CCSC)NC(=O)C1=C(C=C(C=C1)NC[C@H](CS)N)C2=CC=CC=C2
Outline: as §1

[8] = compound: COc1cc(Nc2ncc3c(n2)-c2ccc(Cl)cc2C(c2c(F)cccc2OC)=NC3)ccc1C(=O)O [alisertib]
Outline: as §1

[9] = compound: COc1cc2nc(-c3cc(F)ccc3O)nc(N[C@@H]3CNC[C@H]3C(C)(C)O)c2cc1OC
Outline: as §1

[10] = compound: COc1cc2ncnc(Nc3ccc(F)c(Cl)c3)c2cc1OCCCN1CCOCC1 [gefitinib]
Outline: as §1

[11] = compound: CS(=O)(=O)CCNCc1ccc(-c2ccc3ncnc(Nc4ccc(OCc5cccc(F)c5)c(Cl)c4)c3c2)o1 [lapatinib]
Outline: as §1

[12] = compound: CS(=O)(=O)N1CCN(Cc2cc3nc(-c4cccc5[nH]ncc45)nc(N4CCOCC4)c3s2)CC1 [pictilisib]
Outline: as §1

[13] = compound: C[C@@H](Oc1cc(-c2cnn(C3CCNCC3)c2)cnc1N)c1c(Cl)ccc(F)c1Cl [crizotinib]
Outline: as §1

[14] = compound: C[C@H](C1=CC=C(C=C1)C(=O)NC2=C3C=CNC3=NC=C2)N
Outline: as §1

[15] = compound: C[C@H](Nc1ncnc2nc[nH]c12)c1cc2cccc(Cl)c2c(=O)n1-c1ccccc1 [duvelisib]
Outline: as §1

[16] = compound: Cc1cc(Nc2cc(CN3CCOCC3)c3nc(C)c(Cc4ccc(Cl)cc4F)n3n2)n[nH]1 [gandotinib]
Outline: as §1

[17] = compound: Cc1cc(Nc2cc(N3CCN(C)CC3)nc(Sc3ccc(NC(=O)C4CC4)cc3)n2)n[nH]1 [tozasertib]
Outline: as §1

[18] = compound: Cc1ccc(-n2nc(C(C)(C)C)cc2NC(=O)Nc2ccc(OCCN3CCOCC3)c3ccccc23)cc1 [doramapimod]
Outline: as §1

[19] = compound: Cc1ccc(NC(=O)c2ccc(CN3CC[C@H](N(C)C)C3)c(C(F)(F)F)c2)cc1Nc1nccc(-c2cncnc2)n1 [bafetinib]
Outline: as §1

[20] = compound: Cc1cccc(CC(=O)N2CCc3c2ccc(-c2cn(C)c4ncnc(N)c24)c3F)n1
Outline: as §1

UniProt P48507, sequence (P48507 whole entry, looked up): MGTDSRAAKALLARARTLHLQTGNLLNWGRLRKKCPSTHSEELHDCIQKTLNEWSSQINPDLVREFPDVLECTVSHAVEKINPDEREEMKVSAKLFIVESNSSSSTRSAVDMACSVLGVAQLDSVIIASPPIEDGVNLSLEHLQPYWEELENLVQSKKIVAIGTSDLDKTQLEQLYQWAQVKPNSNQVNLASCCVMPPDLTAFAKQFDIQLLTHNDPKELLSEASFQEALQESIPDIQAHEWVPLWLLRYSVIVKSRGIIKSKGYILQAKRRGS
UniProt P06733, sequence (P06733 whole entry, looked up): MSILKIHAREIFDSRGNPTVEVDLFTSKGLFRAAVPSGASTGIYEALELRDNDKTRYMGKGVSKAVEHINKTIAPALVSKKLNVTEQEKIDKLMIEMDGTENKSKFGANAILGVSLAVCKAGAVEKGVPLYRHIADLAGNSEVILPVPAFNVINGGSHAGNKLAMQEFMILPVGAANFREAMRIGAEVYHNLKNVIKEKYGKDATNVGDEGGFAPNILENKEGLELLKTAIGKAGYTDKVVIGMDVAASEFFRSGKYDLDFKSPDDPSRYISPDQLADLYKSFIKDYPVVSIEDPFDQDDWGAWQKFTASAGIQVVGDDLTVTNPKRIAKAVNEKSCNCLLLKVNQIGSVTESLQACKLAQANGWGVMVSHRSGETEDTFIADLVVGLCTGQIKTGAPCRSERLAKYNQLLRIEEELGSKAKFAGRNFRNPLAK
UniProt P51570, sequence (P51570 whole entry, looked up): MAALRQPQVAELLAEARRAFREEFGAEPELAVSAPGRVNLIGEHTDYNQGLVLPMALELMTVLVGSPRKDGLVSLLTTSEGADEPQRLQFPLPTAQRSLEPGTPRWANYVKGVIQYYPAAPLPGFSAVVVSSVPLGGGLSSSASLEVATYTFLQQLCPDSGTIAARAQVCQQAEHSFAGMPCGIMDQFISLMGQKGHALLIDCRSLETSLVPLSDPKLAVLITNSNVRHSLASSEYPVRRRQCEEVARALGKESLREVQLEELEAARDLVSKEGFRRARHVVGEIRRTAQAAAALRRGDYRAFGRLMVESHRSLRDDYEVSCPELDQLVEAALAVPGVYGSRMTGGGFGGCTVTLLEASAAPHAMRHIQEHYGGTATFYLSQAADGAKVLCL
UniProt Q8N6R0, sequence (Q8N6R0 whole entry, looked up): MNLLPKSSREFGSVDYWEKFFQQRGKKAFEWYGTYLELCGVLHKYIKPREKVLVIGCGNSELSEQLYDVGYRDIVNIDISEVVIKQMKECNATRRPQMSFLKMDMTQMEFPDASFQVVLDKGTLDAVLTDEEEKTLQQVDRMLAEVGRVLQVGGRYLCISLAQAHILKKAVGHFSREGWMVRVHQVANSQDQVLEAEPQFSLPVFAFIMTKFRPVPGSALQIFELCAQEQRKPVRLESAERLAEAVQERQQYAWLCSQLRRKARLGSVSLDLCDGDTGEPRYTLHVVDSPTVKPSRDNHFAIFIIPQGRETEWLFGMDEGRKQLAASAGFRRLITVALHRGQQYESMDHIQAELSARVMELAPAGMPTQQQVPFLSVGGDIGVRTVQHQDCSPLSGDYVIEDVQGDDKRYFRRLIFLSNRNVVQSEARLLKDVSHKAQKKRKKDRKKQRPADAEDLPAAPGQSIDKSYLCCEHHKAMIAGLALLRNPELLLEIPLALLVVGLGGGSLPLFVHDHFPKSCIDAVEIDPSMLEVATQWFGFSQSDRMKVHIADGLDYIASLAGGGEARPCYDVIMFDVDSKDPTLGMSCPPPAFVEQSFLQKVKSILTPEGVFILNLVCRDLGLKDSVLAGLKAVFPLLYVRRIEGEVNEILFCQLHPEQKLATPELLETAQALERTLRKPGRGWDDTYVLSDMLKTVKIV
UniProt Q92538, sequence (Q92538 whole entry, looked up): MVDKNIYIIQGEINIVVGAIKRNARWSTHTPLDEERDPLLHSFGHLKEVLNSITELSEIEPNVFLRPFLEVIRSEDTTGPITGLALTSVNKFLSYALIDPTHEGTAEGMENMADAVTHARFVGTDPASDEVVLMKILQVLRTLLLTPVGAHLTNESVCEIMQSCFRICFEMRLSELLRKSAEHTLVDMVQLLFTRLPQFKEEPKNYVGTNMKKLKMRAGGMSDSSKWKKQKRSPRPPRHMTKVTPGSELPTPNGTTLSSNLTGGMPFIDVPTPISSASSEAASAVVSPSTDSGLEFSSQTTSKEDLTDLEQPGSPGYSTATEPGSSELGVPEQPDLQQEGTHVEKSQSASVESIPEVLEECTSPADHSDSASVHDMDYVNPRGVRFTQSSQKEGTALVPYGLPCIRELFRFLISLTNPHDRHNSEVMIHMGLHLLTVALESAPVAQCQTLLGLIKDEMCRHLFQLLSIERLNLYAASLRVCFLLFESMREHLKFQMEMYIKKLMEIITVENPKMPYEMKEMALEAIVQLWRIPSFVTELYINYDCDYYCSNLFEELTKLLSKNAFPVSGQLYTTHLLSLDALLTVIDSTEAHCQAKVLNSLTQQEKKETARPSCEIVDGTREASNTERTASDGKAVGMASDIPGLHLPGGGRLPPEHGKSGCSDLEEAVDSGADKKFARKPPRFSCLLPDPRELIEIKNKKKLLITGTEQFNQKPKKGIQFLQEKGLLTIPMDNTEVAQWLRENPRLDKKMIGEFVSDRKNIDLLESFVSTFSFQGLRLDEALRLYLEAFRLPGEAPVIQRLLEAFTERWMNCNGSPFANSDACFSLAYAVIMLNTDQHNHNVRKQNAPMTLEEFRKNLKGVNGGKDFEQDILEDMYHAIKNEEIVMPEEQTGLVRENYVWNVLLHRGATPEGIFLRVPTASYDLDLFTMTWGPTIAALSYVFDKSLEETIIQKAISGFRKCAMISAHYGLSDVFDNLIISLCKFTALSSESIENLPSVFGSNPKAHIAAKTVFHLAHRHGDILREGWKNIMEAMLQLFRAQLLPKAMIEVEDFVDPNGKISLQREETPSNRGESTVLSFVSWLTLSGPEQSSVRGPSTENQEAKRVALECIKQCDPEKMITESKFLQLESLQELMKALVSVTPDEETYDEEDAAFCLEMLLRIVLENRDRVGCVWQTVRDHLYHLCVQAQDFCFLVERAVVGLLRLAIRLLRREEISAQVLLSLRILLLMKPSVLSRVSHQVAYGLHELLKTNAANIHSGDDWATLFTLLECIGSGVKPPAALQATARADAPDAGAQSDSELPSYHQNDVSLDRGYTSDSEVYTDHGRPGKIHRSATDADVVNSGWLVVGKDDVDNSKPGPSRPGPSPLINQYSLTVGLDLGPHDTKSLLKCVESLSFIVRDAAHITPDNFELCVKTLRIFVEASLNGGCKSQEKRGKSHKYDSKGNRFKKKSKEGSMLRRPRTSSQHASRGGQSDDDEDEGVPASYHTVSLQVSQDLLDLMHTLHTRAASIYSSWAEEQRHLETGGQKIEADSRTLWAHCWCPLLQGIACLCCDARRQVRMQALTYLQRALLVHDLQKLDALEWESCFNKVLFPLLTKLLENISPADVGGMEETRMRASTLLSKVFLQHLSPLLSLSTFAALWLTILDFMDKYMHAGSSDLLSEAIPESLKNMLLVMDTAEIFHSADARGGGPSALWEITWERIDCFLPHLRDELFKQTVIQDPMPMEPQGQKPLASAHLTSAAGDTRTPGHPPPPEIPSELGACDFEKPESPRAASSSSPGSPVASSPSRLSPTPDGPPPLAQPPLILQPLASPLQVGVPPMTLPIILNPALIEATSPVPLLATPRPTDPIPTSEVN
UniProt Q8N5C7, sequence (Q8N5C7 whole entry, looked up): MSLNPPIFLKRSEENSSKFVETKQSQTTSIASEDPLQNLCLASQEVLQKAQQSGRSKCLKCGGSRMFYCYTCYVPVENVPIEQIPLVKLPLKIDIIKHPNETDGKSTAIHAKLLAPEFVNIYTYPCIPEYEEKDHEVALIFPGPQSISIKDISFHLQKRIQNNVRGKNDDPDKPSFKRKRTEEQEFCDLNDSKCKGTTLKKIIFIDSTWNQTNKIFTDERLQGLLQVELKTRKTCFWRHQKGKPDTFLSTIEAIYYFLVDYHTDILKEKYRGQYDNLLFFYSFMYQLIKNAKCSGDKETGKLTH
UniProt Q9BQI3, sequence (Q9BQI3 whole entry, looked up): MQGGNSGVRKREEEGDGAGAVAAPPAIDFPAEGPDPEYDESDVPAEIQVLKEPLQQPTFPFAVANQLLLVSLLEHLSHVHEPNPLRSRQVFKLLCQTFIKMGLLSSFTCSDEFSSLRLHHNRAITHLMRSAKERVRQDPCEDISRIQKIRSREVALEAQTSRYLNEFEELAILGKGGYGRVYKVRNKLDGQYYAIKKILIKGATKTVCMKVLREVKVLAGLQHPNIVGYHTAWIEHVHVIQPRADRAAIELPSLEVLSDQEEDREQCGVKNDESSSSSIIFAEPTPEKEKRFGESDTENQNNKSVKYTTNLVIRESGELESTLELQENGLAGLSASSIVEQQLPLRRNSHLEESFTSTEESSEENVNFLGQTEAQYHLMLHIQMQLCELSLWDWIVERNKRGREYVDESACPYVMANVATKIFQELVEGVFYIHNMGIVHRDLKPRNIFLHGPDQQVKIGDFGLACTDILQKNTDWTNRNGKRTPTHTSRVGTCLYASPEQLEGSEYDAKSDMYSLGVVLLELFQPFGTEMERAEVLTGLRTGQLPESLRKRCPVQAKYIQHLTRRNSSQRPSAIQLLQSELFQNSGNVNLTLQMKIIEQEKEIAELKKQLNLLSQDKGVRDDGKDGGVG

Target | log2 fold change [1] | log2 fold change [2] | log2 fold change [3] | log2 fold change [4] | log2 fold change [5] | log2 fold change [6] | log2 fold change [7] | log2 fold change [8] | log2 fold change [9] | log2 fold change [10] | log2 fold change [11] | log2 fold change [12] | log2 fold change [13] | log2 fold change [14] | log2 fold change [15] | log2 fold change [16] | log2 fold change [17] | log2 fold change [18] | log2 fold change [19] | log2 fold change [20]
EEF1AKNMT (UniProt Q8N6R0) | 0.009 | -0.102 | 0.051 | -0.012 | -0.015 | 0.005 | 0.076 | -0.02 | 0.027 | -0.031 | -0.006 | -0.046 | -0.123 | 0.017 | 0.03 | -0.133 | -0.029 | 0.074 | -0.014 | -0.024
GBF1 (UniProt Q92538) | 0 | -0.041 | 0.032 | 0.007 | 0.004 | 0.036 | -0.031 | 0.002 | -0.008 | -0.03 | -0.015 | -0.023 | -0.064 | -0.026 | -0.002 | -0.108 | 0.014 | -0.006 | -0.043 | 0.049
EPHX2 (UniProt P34913) | -0.018 | 0.183 | -0.023 | -0.002 | 0.123 | -0.02 | -0.058 | -0.045 | -0.007 | -0.002 | -0.031 | -0.019 | 0.061 | 0.008 | -0.031 | 0.057 | 0.116 | -0.079 | 0.131 | 0.012
GALK1 isoform 2 (UniProt P51570) | 0.035 | -0.132 | -0.005 | -0.002 | 0 | 0.02 | -0.171 | 0.054 | -0.016 | 0.034 | -0.002 | -0.02 | -0.015 | 0.092 | -0.028 | -0.098 | 0.03 | 0.039 | -0.007 | -0.013
ENO1 isoform 2 (UniProt P06733) | -0.174 | 0.085 | -0.13 | -0.001 | 0.009 | 0.033 | -0.033 | 0.022 | -0.004 | -0.015 | 0.005 | -0.012 | -0.019 | -0.285 (active) | 0.049 | 0.153 | 0.026 | -0.019 | 0.07 | 0.222
EIF2AK1 (UniProt Q9BQI3) | 0.044 | -0.044 | 0.068 | -0.021 | -0.028 | -0.004 | 0.041 | -0.004 | 0.122 | 0.101 | 0.142 | -0.022 | -0.036 | -0.033 | 0.06 | -0.009 | -0.009 | 0.017 | -0.068 | 0.062
DTWD1 (UniProt Q8N5C7) | 0.041 | -0.028 | 0.011 | -0.032 | 0.01 | -0.044 | -0.046 | 0 | 0.005 | -0.006 | -0.049 | -0.049 | 0 | 0.015 | 0.06 | -0.07 | -0.075 | 0.035 | 0.002 | 0.092
GCLM (UniProt P48507) | 0.028 | -0.049 | 0.003 | 0.003 | -0.038 | -0.003 | -0.004 | 0.05 | 0.002 | -0.023 | -0.006 | -0.013 | 0.018 | -0.009 | 0.016 | -0.004 | -0.017 | 0.001 | 0.003 | -0.03

Source: the supplement of paper PMC10849652
